Screening results (PubChem BioAssay)
Rows were chosen to be rich in hits. Some 2.4% of all compounds tested hit in one or more screens of this group.
M1 ag parental = counter-screen for M1 agonists: effect in parental CHO-K1 cells; 360,000 tested, 0.48% active; activation, % at 3 µM; Fluo-8 calcium fluorescence; scaled to maximal ATP response, vehicle zero; AID 602248, 2012; in the data active means activation above about 15%;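 further: untransfected CHO-K1 host cells lacking M1 receptor as counterscreen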
M1 antag = human M1 muscarinic receptor antagonists, primary screen, CHO-K1 cells, Fluo-8 calcium fluorescence, 1536-well; Muscarinic acetylcholine receptor M1 (Homo sapiens), P11229; CHO-K1 hM1, ACh EC80 antagonist; inhibition, % at 3 µM; 360,000 tested, 1.3% active; AID 588852, 2011;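 active means percent inhibition above its own plate's cutoff, namely the mean of that plate's compound wells plus 3 SD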;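 further: peak over basal fluorescence ratio during 140 s after agonist addition; 0% = ACh EC80 plus DMSO and 100% = DMSO alone without agonist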
Target sequence (P11229 whole entry, looked up): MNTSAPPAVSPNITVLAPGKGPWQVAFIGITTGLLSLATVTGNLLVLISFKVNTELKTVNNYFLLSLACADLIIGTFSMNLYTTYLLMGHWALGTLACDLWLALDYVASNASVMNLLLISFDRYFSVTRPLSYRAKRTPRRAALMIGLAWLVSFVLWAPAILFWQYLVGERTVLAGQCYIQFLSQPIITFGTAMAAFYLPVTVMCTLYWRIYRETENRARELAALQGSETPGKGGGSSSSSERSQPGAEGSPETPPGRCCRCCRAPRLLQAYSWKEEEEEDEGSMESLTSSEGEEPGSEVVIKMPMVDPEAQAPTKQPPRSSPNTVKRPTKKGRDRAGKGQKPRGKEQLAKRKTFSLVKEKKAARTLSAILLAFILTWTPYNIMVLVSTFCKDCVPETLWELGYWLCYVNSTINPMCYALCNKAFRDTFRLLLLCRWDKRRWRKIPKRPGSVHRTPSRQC
CHO-K1 Ca antag = M1 antagonist counterscreen hit in parental CHO-K1 cells; ATP-induced calcium, Fluo-8 fluorescence; inhibition, % at 3 µM; 360,000 tested, 0.6% active;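 active means inhibition above a per-plate cutoff, the plate's mean sample inhibition plus 3 SD, cut at about 24% in these data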;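 further: 0% = DMSO plus EC80 ATP and 100% = DMSO alone without ATP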
M1 ag = human M1 muscarinic receptor agonists, primary screen, Fluo-8 calcium fluorescence, CHO-K1 cells, HTS; 360,000 tested, 0.33% active; activation, % at 3 µM; CHO-K1 hM1, agonist mode; 0% DMSO, 100% acetylcholine EC100; Muscarinic acetylcholine receptor M1 (Homo sapiens), P11229;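 active means activation above the run's mean compound activation plus 3 SD, cut at about 16% in these data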;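 further: peak over basal fluorescence ratio within a 140 s kinetic read after compound addition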
CHRM1 PAM = human M1 muscarinic receptor positive allosteric modulators, primary screen, CHO-K1 cells, Fluo-8 calcium fluorescence, 1536-well; CHO-K1 hM1, ACh EC20; 0% = ACh EC20, 100% = maximal ACh; 360,000 tested, 0.088% active; AID 588819, 2011; activation, % at 3 µM; Muscarinic acetylcholine receptor M1 (Homo sapiens), P11229; in the data active means activation above about 19%, passing the limit was not always enough
M1 PAM parental = nonselective calcium activators in parental CHO-K1 cells, primary screen, counter-screen for M1 PAM project, cell-based, Fluo-8 calcium fluorescence, full deck, 1536-well | activation, % at 3 µM | ATP EC20; 0% at ATP EC20, 100% at ATP max | 360,000 tested, 0.02% active | AID 602247, 2012;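 active means activation above the run cutoff, the mean activation of all test compounds plus 3 SD, cut at about 40% in these data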;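 further: peak over basal fluorescence ratio in a 140 s read after ATP addition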
An asterisk follows results filed as active; / = no result shown.

SMILES	M1 ag parental	M1 antag	CHO-K1 Ca antag	M1 ag	CHRM1 PAM	M1 PAM parental
COc1cc(CC(=O)OCC(=O)Nc2sccc2C(N)=O)cc(OC)c1OC	16*	13	8	2	-9	-6
CC[n+]1c(/C=C/N(C)c2ccccc2)n(-c2ccccc2)c2ccc(-c3nc4ccccc4s3)cc21	6	98*	34*	-6	-30	-2
CN(C)CC/C=C1/c2ccccc2Sc2ccc(Cl)cc21	1	99*	-3	-4	-25	8
O=Cc1cc([N+](=O)[O-])ccc1N1CCN(Cc2ccc3c(c2)OCO3)CC1	10	35*	-10	-6	-30	-7
COc1ccc(C(N)c2csc(Nc3cc(Oc4ccccc4)ncn3)n2)cc1 (stereo not drawn)	11	82*	-7	2	-29	16
C=CCOc1ccc(/C=C\c2nc(O)c([N+](=O)[O-])c(=O)[nH]2)cc1OCC	1	-3	-9	-4	27*	1
COc1ccc(-c2nnc(NC(=O)C(C)C)s2)c(OC)c1	5	39*	-4	-1	-10	28
CCC(C(=O)Nc1cccnc1Cl)c1ccccc1 (stereo not drawn)	1	-3	6	-5	-3	-6
CSC1=NSC2=NC(=O)/C(=C\c3coc4ccccc4c3=O)C(=N)N12	20*	35*	21	45*	-8	-7
O=C(NCc1ccncc1)/C(=C/c1cccc([N+](=O)[O-])c1)NC(=O)c1ccccc1	1	-5	-6	-5	3	4
O=C1C2CSCN2C(=O)CN1CCCN1CCN(C(c2ccccc2)c2ccccc2)CC1 (stereo not drawn)	-1	62*	9	-9	-26	0
Cc1cccc(C)c1NC(=O)COC(=O)CCC(=O)c1cccs1	1	-4	-10	-7	7	4
COc1ccc(C2=NN(c3nc(-c4ccc(CNC(C)=O)cc4)cs3)C(c3ccco3)C2)cc1 (stereo not drawn)	0	2	0	-1	2	-18
COc1ccccc1C(=O)NC(C(=O)NCCc1nc2ccccc2[nH]1)=C(C)C	0	1	-10	-2	8	1
COC(=O)c1ccc(C(=O)OC)c(NC(=O)COC(=O)C23CC4CC(CC(O)(C4)C2)C3)c1	1	-7	33*	-4	-4	-6
COc1cc(N=c2c([N+](=O)[O-])nn(-c3ccc4c(c3)OCCO4)n2O)cc(OC)c1	2	-5	-10	-4	2	13
Cc1ccc(C)c(NC(=S)N2C3CCCC2CC(NC(=O)C2CC2)C3)c1 (stereo not drawn)	0	38*	8	-12	-18	-6
Cc1ccccc1NC(=O)C1CCCN(c2nnc(N3CCCC3=O)s2)C1 (stereo not drawn)	0	-1	26*	-4	-1	-12
CCOc1ccccc1NC(=S)N1CCN(c2cccc(OC)c2)CC1	17*	-10	4	1	7	7
Cc1ccc(Cl)cc1N1CCN(C(=O)C2CCN(S(=O)(=O)c3cccnc3)CC2)CC1	8	18	16	2	-7	-9
CC1CCCN(CCC(=O)Nc2ccc3c(c2)CCC3)C1 (stereo not drawn)	0	33*	-9	-7	-20	15
CC1=CC(C)C(=O)N(CCN2CCOCC2)C(C)=C1 (stereo not drawn)	0	-5	-3	-5	2	8
O=C(Nc1nnc([C@H]2C[C@H](O)[C@@H](CO)O2)s1)c1cccc(Oc2ccccc2)c1	0	0	25*	1	9	-17
CCOC(=O)c1sc(NC(=O)Nc2cccc(Cl)c2)cc1C	18*	43*	39*	3	-18	-6
CC(C)CCC(CC(C)O)C(=O)NNC(=S)Nc1ccccc1 (stereo not drawn)	2	-5	-4	-3	2	18
SMILES	M1 ag parental	M1 antag	CHO-K1 Ca antag	M1 ag	CHRM1 PAM	M1 PAM parental
CCCCC(=O)NNC(=S)NCc1ccccc1	0	39*	-24	-3	3	11
CC(C)Cn1c(N)c(C(=O)COC(=O)c2cccc(F)c2)c(=O)n(C)c1=O	6	0	9	0	6	-3
Cc1ccc(NC(=O)CN2CCc3cc4c(cc3C2C)OCCCO4)cc1C (stereo not drawn)	2	0	-5	-3	0	24
Cc1cccc(C=Nc2ccc3c4c(cccc24)CC3)c1O	15*	12	25*	3	-3	-14
COc1ccc(CN2CCN(C(=O)CCC(=O)Nc3nnc(C(F)(F)F)s3)CC2)cc1F	7	9	-28	-3	-9	9
COC(=O)c1ccc(NC(=O)CCN2C(=O)CSC2=O)cc1	0	-11	2	-7	12	14
CCCCNc1c(-c2cccc(-c3ccc(OC)cc3)c2)nc2ccc(C)cn12	7	59*	8	-8	-31	-8
COc1ccc(C(=O)COC(=O)COc2cc(C)cc(C)c2)cc1	1	-12	-6	-3	11	3
Cc1ccc(CC(=O)N(C)CC(=O)Nc2ccc(N3CCOCC3)cc2)cc1C	0	4	25*	-2	-1	-26
CCC(C)N(C(=O)Cn1c(Cl)nc2c1c(=O)n(C)c(=O)n2C)C1CCS(=O)(=O)C1 (stereo not drawn)	1	-5	7	2	1	-20
COc1ccc2c(c1)Sc1ccccc1N2CCN(C)C	1	48*	-5	-4	-22	20
Cc1cccc(CS(=O)(=O)Cc2ccc(C(=O)NCc3cccs3)o2)c1	27*	-11	2	6	7	5
CSc1ccccc1NC(=O)C1=CC(c2ccc(C)cc2)=NS(=O)(=O)N1C	5	6	0	0	-6	5
COc1ccc(NC(=O)[C@@H]2[C@@H]3C(=O)N(C4CCCCC4)C(=O)[C@@H]3C3c4ccccc4C=CN32)cc1 (stereo partly drawn)	0	25*	6	65*	-16	10
C[C@@H]1COC(=O)[C@@H](CC(=O)OC(C)(C)C)C/C=C\C[C@H](CC(=O)N(CCO)Cc2ccccc2)C(=O)N1	0	9	-10	-5	-5	-3
CCN(CC)C(=O)Cn1cc(C(=O)C(=O)NCCc2c[nH]c3ccccc23)c2ccccc21	2	-3	0	0	3	13
Nc1nc(N)c(Br)c(Nc2ccc(Cl)c(Cl)c2)n1	0	-2	-16	6	3	3
